# According to PubChem BioAssay AID1377 (University of Pittsburgh Molecular Library Screening Center, 2008):
# In all, about 220,000 compounds went through this assay and about 830 (0.38%) were called active. This is one part of a sample in which actives are shown more often than they occur.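 The calls were made as follows: active = activation, scaled between plate controls, above about 75% (limit read from the data); inactive = activation under that limit.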
# Assay: inhibitors of zVAD-triggered necroptosis, primary screen, L929 cells (AID 1377);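 also: 0% = zVAD with DMSO and 100% = DMSO alone without zVAD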
# Conditions: ATP luminescence, 24 h, at 10 µM, active compounds read high; with zVAD 60 µM unless noted
row,Compound,viability rescue
1,Cc1ccc(NC(=O)c2ccc(Oc3ncccn3)cc2)cc1,3.02% (inactive)
2,CCc1ccc(C2C(C#N)=C(N)N(N3CCOCC3)C3=C2C(=O)CC(C)(C)C3)s1 (stereo not drawn),-0.95% (inactive)
3,COc1cc2c(C(=O)N3CCN(C)CC3)c(CSc3ccccc3)n(C)c2cc1Br,-0.59% (inactive)
4,Cc1ccc2cc(/C=N/Nc3ccc(C(=O)O)cc3)c(Cl)nc2c1,1.59% (inactive)
5,Cc1ccc(N2C(=O)C(CC(=O)Nc3cccc(F)c3)N(CCc3ccncc3)C2=O)cc1 (stereo not drawn),6.31% (inactive)
6,CC(=O)Nc1ccc(/C=C/C(=O)c2ccccc2)cc1,0.6% (inactive)
7,CCOC(=O)C1(Cc2ccc(Cl)cc2)CCN(C(=O)C2=NNC(=O)CC2)CC1,-0.11% (inactive)
8,CCOc1ccc(NC(=O)c2ccc(CSc3nnnn3C)cc2)cc1,1.6% (inactive)
9,CCN(c1ccccc1)S(=O)(=O)c1ccc(C(=O)Nc2nccs2)cc1,0.94% (inactive)
10,COc1ccc(Nc2ncc(F)c(N3CCOCC3)n2)cc1,75.1% (active)
11,COc1ccc2nc(Nc3nc4ccc(NC(C)=O)cc4s3)sc2c1,0.58% (inactive)
12,O=C(CC1SCCNC1=O)Nc1ccc(Cl)cc1 (stereo not drawn),2.38% (inactive)
13,COc1ccc(CN2C(=O)C(C)S/C2=N/N=C/c2ccco2)cc1 (stereo not drawn),0.28% (inactive)
14,Cc1ccc(Nc2nnc(SCc3ccccc3)s2)cc1,1.32% [with zVAD 20 µM] (inactive)
15,COc1ccc(-c2nc3cnccn3c2NC(C)(C)CC(C)(C)C)cc1O,0.13% (inactive)
16,Cc1cc(=O)oc2cc(OCC(=O)Nc3nnc(C4CC4)s3)ccc12,-0.67% (inactive)
17,COC(=O)C1=C(C)N(C(C)c2ccccc2)C(=O)/C1=C\c1ccco1 (stereo not drawn),10.9% (inactive)
18,CCN(CC)S(=O)(=O)c1ccc(Cl)c(NC(=O)c2ccncc2)c1,0.44% (inactive)
19,COc1c(N2CCN(C(=S)Nc3ccccc3F)C(C)C2)c(F)cc2c(=O)c(C(=O)O)cn(C3CC3)c12 (stereo not drawn),-0.64% (inactive)
20,CC[C@H]1CN2CCc3cc(OC)c(OC)cc3[C@@H]2C[C@@H]1C[C@H]1NCCc2cc(OC)c(OC)cc21,79.5% (active)
21,Cc1[nH]c2ccccc2c1SCC(=O)Nc1nccs1,1% (inactive)
22,O=C(COC(=O)/C=C/c1nc2ccccc2s1)Nc1ccccc1Oc1ccccc1,0.66% (inactive)
23,CC(NC(=O)Nc1ccc2c(c1)OCO2)c1ccncc1 (stereo not drawn),1.29% (inactive)
24,CCCCC(CCC(=O)Nc1ccc(C(=O)OCC)cc1)C(=O)O (stereo not drawn),0.34% [with zVAD 20 µM] (inactive)

row,Compound,viability rescue
1,COc1ccc(-n2cnc3cc(NCc4ccco4)ccc32)cc1,79.9% (active)
2,CC(=O)c1cc(C#N)c(SCC(=O)Nc2nccs2)nc1C,82.9% (active)
3,CN(C)S(=O)(=O)Oc1ccccc1C(=O)Nc1ccccc1Cl,-0.16% (inactive)
4,NC(=O)COC(=O)/C=C/c1ccc2ccccc2n1,10.8% (inactive)
5,CC(=O)c1cc(C#N)c(SCC(=O)C(C)(C)C)nc1C,0.46% (inactive)
6,CCOC(=O)c1cc(Sc2ccccc2N)cc(C(=O)OCC)n1,0.51% (inactive)
7,CN=c1scc(-c2cc(OC)ccc2OC)n1/N=C/c1c(C)[nH]c2ccccc12,3.26% [with zVAD 20 µM] (inactive)
8,COc1ccccc1N=Cc1c(O)c2ccccc2oc1=O,-0.1% (inactive)
9,COc1ccccc1NC(=O)CSc1nnc(-c2ccoc2C)n1CCc1ccccc1,-0.28% [with zVAD 20 µM] (inactive)
10,Cc1cccc(NC(=O)/C=C/c2ccc3c(c2)OCO3)n1,0.85% [with zVAD 20 µM] (inactive)
11,c1ccc2c(c1)CSc1sccc1C2=C1CCNCC1,1.55% (inactive)
12,CCN(CC)S(=O)(=O)c1ccc(NC(=O)c2cccnc2Cl)c(NC(=O)c2cccnc2Cl)c1,82.2% (active)
13,Clc1cc(-c2ccc(/C=N/n3cnnc3)o2)ccc1Br,-0.31% (inactive)
14,Cn1c2ccc(F)cc2c2nnc(NN)nc21,1.53% (inactive)
15,O=C(CSc1ccc([N+](=O)[O-])cn1)Nc1ccc(N2CCOCC2)cc1,16.6% (inactive)
16,O=C(/C=C/c1ccccc1[N+](=O)[O-])NCC1CCCO1 (stereo not drawn),1.4% (inactive)
17,Cn1ccc(NC(=O)Nc2ccc(Cl)cc2)n1,75.5% (active)
18,NNC(=O)c1ccc(Cl)cc1Cl,0.33% (inactive)
19,CCOC(=O)N1CCN(C(=O)CNC(=O)Cc2ccc(Cl)cc2)CC1,80.3% (active)
20,O=C(N/N=C/c1cccc([N+](=O)[O-])c1)c1ccncc1,-0.83% (inactive)
21,CC(C)NC(=O)/C(C#N)=C\c1ccc(N(C)C)c(Br)c1,0.11% (inactive)
22,CC1CCCCC1NC(=O)/C(C#N)=C/C=C/c1ccccc1[N+](=O)[O-] (stereo not drawn),77% (active)
23,COc1ccc(C(CCN(Cc2ccc(OC)c(OC)c2)C(=O)CCl)c2ccccc2)cc1 (stereo not drawn),36.4% [with zVAD 20 µM] (inactive)
24,O=S(=O)(NC1CC1)c1ccc2c3c(cccc13)CC2,2.42% (inactive)
